A3A deaminase – inhibitors of human APOBEC3A DNA deaminase; recombinant A3A, FAM/TAMRA ssDNA deamination fluorescence; P31941; actives 0.41% (n = 330,000); inhibition, % at 20 µM;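 active = at least 40% inhibition at 20 µM here, with at most 30% in a related deaminase screen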;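 also: plate controls were A3A with DMSO for no effect and wells lacking A3A enzyme for full effect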
FAS-TE inh – blocks the thioesterase domain of human fatty acid synthase; recombinant FAS-TE, OMFH fluorogenic substrate, fluorescence endpoint; inhibition, % at 15 µM; actives 0.67% (n = 360,000); AID 602261;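 active = compounds whose normalised, plate-corrected inhibition of enzyme fluorescence in the single-dose primary screen is 50% or more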;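 also: 0% = DMSO with enzyme and 100% = substrate without enzyme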
Target sequence (P49327 whole entry, looked up, the tested form may be a part): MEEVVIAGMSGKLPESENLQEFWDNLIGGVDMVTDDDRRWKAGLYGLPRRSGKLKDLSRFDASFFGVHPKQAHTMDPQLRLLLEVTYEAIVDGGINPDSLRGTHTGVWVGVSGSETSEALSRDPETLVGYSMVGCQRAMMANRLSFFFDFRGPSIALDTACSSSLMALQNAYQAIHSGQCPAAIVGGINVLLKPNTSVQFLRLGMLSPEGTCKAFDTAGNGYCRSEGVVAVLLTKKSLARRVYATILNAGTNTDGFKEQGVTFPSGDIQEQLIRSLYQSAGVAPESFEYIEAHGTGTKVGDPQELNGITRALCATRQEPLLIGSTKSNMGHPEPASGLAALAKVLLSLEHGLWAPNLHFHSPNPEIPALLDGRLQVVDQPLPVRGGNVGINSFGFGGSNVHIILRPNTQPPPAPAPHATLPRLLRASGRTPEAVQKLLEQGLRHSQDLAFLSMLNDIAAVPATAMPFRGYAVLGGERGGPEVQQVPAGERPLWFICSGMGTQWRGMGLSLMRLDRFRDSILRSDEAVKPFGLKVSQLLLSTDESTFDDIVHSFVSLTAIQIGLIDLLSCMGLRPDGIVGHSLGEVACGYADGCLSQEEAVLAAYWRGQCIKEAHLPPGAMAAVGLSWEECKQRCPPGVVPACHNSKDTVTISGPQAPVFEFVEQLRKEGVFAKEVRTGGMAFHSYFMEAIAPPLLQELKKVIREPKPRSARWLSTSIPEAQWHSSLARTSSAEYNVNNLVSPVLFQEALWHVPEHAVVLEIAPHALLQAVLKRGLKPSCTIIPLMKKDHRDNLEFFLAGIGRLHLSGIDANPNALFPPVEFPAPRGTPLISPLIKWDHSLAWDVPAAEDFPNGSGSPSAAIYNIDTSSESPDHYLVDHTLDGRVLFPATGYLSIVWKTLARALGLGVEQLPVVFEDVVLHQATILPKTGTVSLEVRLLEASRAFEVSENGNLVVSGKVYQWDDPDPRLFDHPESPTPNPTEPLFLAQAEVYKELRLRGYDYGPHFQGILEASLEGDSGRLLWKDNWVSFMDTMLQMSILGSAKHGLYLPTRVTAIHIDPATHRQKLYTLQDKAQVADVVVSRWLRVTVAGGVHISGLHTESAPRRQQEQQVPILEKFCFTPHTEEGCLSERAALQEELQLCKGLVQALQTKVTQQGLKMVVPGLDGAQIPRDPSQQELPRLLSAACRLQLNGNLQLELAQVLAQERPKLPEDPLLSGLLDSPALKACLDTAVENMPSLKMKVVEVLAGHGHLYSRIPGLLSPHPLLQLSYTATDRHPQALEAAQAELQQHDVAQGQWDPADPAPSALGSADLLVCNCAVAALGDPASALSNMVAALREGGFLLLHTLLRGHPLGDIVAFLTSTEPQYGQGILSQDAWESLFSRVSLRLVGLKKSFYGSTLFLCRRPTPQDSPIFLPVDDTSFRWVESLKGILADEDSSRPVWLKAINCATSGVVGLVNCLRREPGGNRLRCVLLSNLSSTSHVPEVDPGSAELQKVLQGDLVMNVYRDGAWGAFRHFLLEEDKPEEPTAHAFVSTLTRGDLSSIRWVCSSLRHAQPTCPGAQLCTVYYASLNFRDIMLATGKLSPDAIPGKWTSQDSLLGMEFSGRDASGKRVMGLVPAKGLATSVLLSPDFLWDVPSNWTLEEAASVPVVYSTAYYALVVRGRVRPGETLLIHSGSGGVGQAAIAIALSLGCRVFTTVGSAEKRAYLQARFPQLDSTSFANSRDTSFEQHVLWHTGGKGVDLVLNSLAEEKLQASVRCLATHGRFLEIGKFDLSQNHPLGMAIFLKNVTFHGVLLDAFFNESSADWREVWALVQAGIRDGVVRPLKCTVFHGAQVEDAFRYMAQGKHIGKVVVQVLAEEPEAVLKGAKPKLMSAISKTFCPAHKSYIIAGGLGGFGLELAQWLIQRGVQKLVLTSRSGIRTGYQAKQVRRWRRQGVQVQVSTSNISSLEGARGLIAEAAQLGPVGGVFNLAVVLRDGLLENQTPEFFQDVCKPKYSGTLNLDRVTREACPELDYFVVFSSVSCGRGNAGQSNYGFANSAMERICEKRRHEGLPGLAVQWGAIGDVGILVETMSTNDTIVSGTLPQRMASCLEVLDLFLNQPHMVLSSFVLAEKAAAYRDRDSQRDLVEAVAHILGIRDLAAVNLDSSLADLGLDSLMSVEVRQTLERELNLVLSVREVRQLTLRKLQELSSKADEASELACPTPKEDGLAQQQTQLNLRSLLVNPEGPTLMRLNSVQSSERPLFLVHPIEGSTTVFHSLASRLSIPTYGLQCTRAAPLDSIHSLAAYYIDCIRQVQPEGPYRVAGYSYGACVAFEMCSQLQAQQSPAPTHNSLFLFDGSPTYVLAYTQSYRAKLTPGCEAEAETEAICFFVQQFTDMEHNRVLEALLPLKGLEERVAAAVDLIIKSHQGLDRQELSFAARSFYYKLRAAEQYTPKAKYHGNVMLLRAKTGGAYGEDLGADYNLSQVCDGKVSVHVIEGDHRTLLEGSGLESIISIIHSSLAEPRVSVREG
NPR1 activator – GC-A (human) enzyme activation; HEK293 GC-A cells, cGMP TR-FRET, EC30 ANP; 0% at EC30 ANP, 100% saturating ANP; AID 1671463; actives 0.14% (n = 370,000); activation, % at 10 µM; in the data active = activation above about 40%
APOBEC3G inh – blocks human APOBEC3G single-stranded DNA deamination; Q9HC16; recombinant A3G, ssDNA deamination FAM/TAMRA fluorescence; inhibition, % at 20 µM; actives 0.28% (n = 330,000);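 active = inhibition of at least 40% at 20 µM, with no more than 30% in the related APOBEC3A deaminase screen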;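 also: plate controls were DMSO wells with A3G for no effect and wells lacking A3G enzyme for full effect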
NPR2 activator – GC-B (human) receptor activation. HEK293-GC-B cells, CNP EC30, cGMP TR-FRET; 0% at EC30 CNP, 100% saturating CNP. P20594. activation, % at 10 µM. actives 0.11% (n = 370,000);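 active = activation at 10 µM reaching about 35% in either raw or pattern-adjusted values, limit read from the data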
FAS-TE inh conf – confirmation of human fatty acid synthase thioesterase inhibitors; shares compounds with FAS-TE inh; recombinant FAS-TE, OMFH fluorogenic substrate, fluorescence; inhibition, % at 15 µM; actives 45% (n = 2,300);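 active = compounds inhibiting the enzyme by at least 50% at 15 µM in any one of the replicates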;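 also: 0% = enzyme with DMSO only and 100% = wells lacking enzyme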
The depositor's hits bear a star. Compounds with a hit are over-represented: about 1.4% of the library has one in this group of screens.

Screening O=C1C(Cc2ccccc2)Nc2ncnc(N3CCN(c4ccccc4)CC3)c2N1Cc1ccc(Cl)cc1 (stereo not drawn) returned A3A deaminase 1, FAS-TE inh 84*, NPR1 activator -1, APOBEC3G inh 0, NPR2 activator -6 and FAS-TE inh conf -5.
Screening COC(=O)[C@]12C[C@H](CC(=O)NCc3ccc(C)o3)C(=O)N(Cc3ccccc3)C1=C[C@H](C(C)C)O[C@@H]2C1CC1 returned NPR1 activator -4 and NPR2 activator 3.
O=c1c2c3c(sc2nc(NCCO)n1CCc1ccccc1)CCCCC3 was read as A3A deaminase -1, FAS-TE inh 50*, NPR1 activator -6, APOBEC3G inh 1, NPR2 activator -7 and FAS-TE inh conf 16.
`C[C@@]12C(=O)Nc3ccccc3C(=O)N1[C@H]1c3cc(Cl)ccc3OC[C@@H]1[C@@H]2c1ccccc1` gave A3A deaminase -1, FAS-TE inh 47, NPR1 activator -3, APOBEC3G inh -7 and NPR2 activator -6.
Screening CC(C)C(=O)Nc1nc(-c2ccc(S(=O)(=O)N3CCOCC3)cc2)cs1 returned A3A deaminase 3, FAS-TE inh 85*, NPR1 activator -2, APOBEC3G inh -3, NPR2 activator -2 and FAS-TE inh conf 86*.
For COc1ccc(NC(=O)CCNS(=O)(=O)c2ccc(NC(C)=O)cc2)cc1Cl the results were A3A deaminase 1, FAS-TE inh -4, NPR1 activator -6, APOBEC3G inh -4 and NPR2 activator -2.
`COc1ccc(CN2CCC(CNC(=O)Nc3ccc(C)c(F)c3)CC2)cc1` gave NPR1 activator -4 and NPR2 activator 2.
Cc1ccsc1/C=N/n1c(-c2ccccc2)n[nH]c1=S was read as A3A deaminase -2, FAS-TE inh -3, NPR1 activator -4, APOBEC3G inh 32 and NPR2 activator -2.
`O=C(CSc1nnnn1Cc1ccccc1)NC1CCCCC1` gave A3A deaminase -4, FAS-TE inh -7, NPR1 activator 2, APOBEC3G inh -6 and NPR2 activator 7.
`O=[N+]([O-])c1ccc(Nc2nc(N/N=C\c3ccc4c(c3)OCO4)nc(N3CCCCC3)n2)cc1` gave A3A deaminase 0, FAS-TE inh 56*, NPR1 activator -2, APOBEC3G inh -2, NPR2 activator 5 and FAS-TE inh conf 18.
For CCCCOCCCNC(=O)C[C@@H]1C(=O)N(Cc2ccc(OC)cc2)/C2=C/CCCCC[C@@]21C(=O)OCC the results were NPR1 activator -3 and NPR2 activator -5.
For Cc1cc(C)c(C(=O)COC(=O)c2cc([N+](=O)[O-])ccc2NCCO)cc1C the results were A3A deaminase -4, FAS-TE inh 52*, NPR1 activator 4, APOBEC3G inh -6, NPR2 activator 1 and FAS-TE inh conf 37*.
For O=[N+]([O-])c1ccc(CN2CCOCCOCCN(Cc3ccc([N+](=O)[O-])cc3Cl)CCOCC2)c(Cl)c1 the results were NPR1 activator -5 and NPR2 activator -2.
`COC(=O)c1cccc(Cn2ccc3ccc(-c4ccc5ccn(C(=O)c6cccc(OC)c6)c5c4)cc32)c1` gave NPR1 activator 2 and NPR2 activator 0.
`COc1ccccc1NC(=O)OC1CC2CC1[C@H]1CCCCN1[C@H]2Cc1ccccc1` (stereo partly drawn) gave NPR1 activator -7 and NPR2 activator -2.
`C[C@@]12C(=O)Nc3ccc(Br)cc3C(=O)N1[C@H]1c3cc(Cl)ccc3OC[C@@H]1[C@@H]2c1ccccc1` gave A3A deaminase 0, FAS-TE inh 94*, APOBEC3G inh -7 and FAS-TE inh conf 13.
C=CCn1c(C)c(C(C)=O)c(N2CCN(C(c3ccccc3)c3ccccc3)CC2)nc1=S was read as A3A deaminase 1, FAS-TE inh 58*, NPR1 activator -5, APOBEC3G inh -6, NPR2 activator -2 and FAS-TE inh conf 0.
Cc1cc(C(=O)OCC(=O)Nc2cccc([N+](=O)[O-])c2)c(C)o1 was read as A3A deaminase 2, FAS-TE inh 66*, NPR1 activator 10, APOBEC3G inh -4, NPR2 activator -2 and FAS-TE inh conf 62*.

Source: PubChem (Sanford-Burnham Center for Chemical Genomics)
